Among the data in PubChem BioAssay are outcome values, retold here.

The structures appear in SMILES notation. Activity calls are given as the source filed them. No rule for the calls is given here.

The target of the assay is Protein kinase 7 (PK7), Plasmodium falciparum 3D7 (PF3D7_0213400) (UniProt Q7YTF7). Description: inhibition of Plasmodium PK7 catalytic activity – biochemical, TCAMS antimalarial set, Kinase-Glo luminescence (AID 1159587). The following applies: recombinant PfPK7, Kinase-Glo ATP depletion luminescence.
Sequence of Protein kinase 7 (PK7), Plasmodium falciparum 3D7 (PF3D7_0213400) (Q7YTF7 1-343): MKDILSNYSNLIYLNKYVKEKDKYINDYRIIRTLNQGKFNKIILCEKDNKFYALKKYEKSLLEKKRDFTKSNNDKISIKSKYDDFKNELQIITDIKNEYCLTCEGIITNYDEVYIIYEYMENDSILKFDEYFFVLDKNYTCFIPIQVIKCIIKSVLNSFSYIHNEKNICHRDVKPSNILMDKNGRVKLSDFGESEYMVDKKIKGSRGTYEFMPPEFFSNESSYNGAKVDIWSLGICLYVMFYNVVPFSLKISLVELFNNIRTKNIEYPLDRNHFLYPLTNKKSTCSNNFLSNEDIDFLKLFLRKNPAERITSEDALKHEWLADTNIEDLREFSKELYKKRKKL
`COc1ccc(CC(C)NCC(O)c2cccc(Cl)c2F)cc1` (stereo not given): the outcome was inactive.
To `O=C(NC1CCC(CN2CCC(c3c[nH]c4ccccc34)CC2)CC1)c1cnn(-c2ccccc2)c1-c1ccccc1Cl` (stereo not given) belongs “inactive”.
Turning to `COc1ccc(OC)c([C@H](O)[C@@H](C)NCc2cc(Cl)ccc2O)c1`, the outcome was inactive.
Turning to `OC1(CNCc2ccccc2)CCN(CCc2c[nH]c3ccc(F)cc23)CC1`, the outcome was inactive.
`CNC(=O)c1ccc2[nH]cc(C3CCN(CC4CCC(NC(=O)/C=C/c5ccccc5Cl)CC4)CC3)c2c1` (stereo not given): the outcome was inactive.
As for `CC(Cc1ccc(SC(C)C)cc1)NCC(O)c1cccc(Cl)c1` (stereo not given), the outcome was inactive.
Turning to `CS(=O)(=O)Nc1ccc2c(C3CCN(CC4CCN(C(=O)/C=C/c5ccc(Cl)c(Cl)c5)CC4)CC3)c[nH]c2c1`, the result was inactive.
In the case of `COC(=O)/C=C/c1ccc(C[C@@H](C)NC[C@H](O)c2cccc(C(F)(F)F)c2)cc1`, the outcome was inactive.
Regarding `COCCNCc1cccc(-c2ccc(CN(C(=O)Nc3ccccc3)C3CCN(Cc4ccccc4)CC3)cc2)c1`, the result was inactive.
In the case of `Cc1ccc(C[C@@H](C)NC[C@H](O)c2cccc(C(F)(F)F)c2)cc1`, the outcome was inactive.
As to `CC[C@H]1CN2CC[C@H]1C[C@H]2[C@H](O)c1cc(-c2cccc(C)c2)nc2ccc(OC)cc12`, the outcome was inactive.
Regarding `CC(C)NC(=O)Cn1cc(C2CCN(CC3CCN(C(=O)/C=C/c4ccc(Cl)c(Cl)c4)CC3)CC2)c2ccccc21`, the outcome was inactive.
To `Cc1ccc(C)c(N2CCN(Cc3ccccc3O)CC2)c1` belongs “inactive”; to `O=C(/C=C/c1ccc(Cl)c(Cl)c1)NCCCCCN1C2CCC1CC(c1c[nH]c3ccccc13)C2` (stereo not given), “inactive”; to `CC(Cc1ccc(SC(C)(C)C)cc1)NCC(O)c1cccc(Cl)c1` (stereo not given), “inactive”.
To `CC(C)CNCc1ccc(-c2cccc(CN(C(=O)Nc3ccccc3)C3CCN(Cc4ccccc4)CC3)c2)cc1` belongs “inactive”; to `C=C[C@H]1CN2CC[C@@H]1C[C@H]2[C@H](O)c1cc(-c2ccc(F)cc2)nc2ccc(OC)cc12`, “inactive”.
For the compound `Cc1cccc(C(=O)Nc2ccnc(N(C)C3CCN(CC(C)C)CC3)c2)c1`, the result was inactive.
In the case of `Cc1ccccc1CNCC(O)c1cccc(C(F)(F)F)c1` (stereo not given), the outcome was inactive.
In the case of `CNCCN(C)C(=O)Oc1c(Cl)c(C)nc(C)c1-c1ccc(Oc2ccc(OC(F)(F)F)cc2)cc1`, the result was inactive.
In the case of `O=C(/C=C/c1ccc(Cl)c(Cl)c1)NCCC1CCC(N2CCC(c3c[nH]c4ccc(O)cc34)CC2)CC1` (stereo not given), the result was inactive.
`CN(c1cc(NC(=O)c2cccs2)ccn1)C1CCN(Cc2ccccc2)CC1`: the result was inactive.
For the compound `O=C(C=C1c2ccccc2-c2ccccc21)NC1CCC(CN2CCC(c3c[nH]c4ccccc34)CC2)CC1` (stereo not given), the result was inactive.
For `CC(=O)N(Cc1ccccc1-c1cccc(CNCc2ccc3c(c2)OCO3)c1)C1CCN(Cc2ccccc2)CC1` the value was “inactive”; for `CC(Cc1ccc(OCCOc2ccccc2)cc1)NCC(O)c1cccc(C(F)(F)F)c1` (stereo not given), “inactive”.
For `CC(=O)Nc1ccc2[nH]cc(C3CCN(CC4CCN(C(=O)/C=C/c5ccc(Cl)c(Cl)c5)CC4)CC3)c2c1`, the outcome was inactive.
As to `CC(Cc1ccc(OCCCCOc2ccccc2)cc1)NCCCc1nc2ccccc2[nH]1` (stereo not given), the outcome was inactive.
Regarding `FC(F)(F)c1ccc(NC(=S)NC2CCC(CN3CCC(c4c[nH]c5ccccc45)CC3)CC2)cc1` (stereo not given), the outcome was inactive.
Consider `COc1cccc(O)c1CNCC(O)c1cccc(C(F)(F)F)c1` (stereo not given), for which the outcome was inactive.
As to `COc1ccc(CCNCc2ccc3nc(N)c(C)cc3c2)cc1`, the outcome was inactive.
To `Brc1cnc(NC2=NCCN2)c(Br)c1` belongs “inactive”.
For the compound `COc1ccc(C(=O)[C@H]2C[C@@H]2CN2CC=C(c3c[nH]c4ccccc34)CC2)cc1`, the result was inactive.
For `Oc1ccc(CN2CCN(CCOC(c3ccc(F)cc3)c3ccc(F)cc3)CC2)cc1Cl` the value was “inactive”; for `Oc1cc2c(cc1CN1CCN(Cc3ccccc3)CC1)CCC2`, “inactive”; for `CN(CC(=O)N1CCN(S(=O)(=O)c2cccc(Cl)c2)CC1CN1CCCC1)c1ccc(Cl)c(Cl)c1` (stereo not given), “inactive”.
For `O=C(/C=C/c1ccc(Cl)c(Cl)c1)N1CCC(CN2CCC(c3c[nH]c4cc(C(F)(F)F)ccc34)CC2)CC1` the value was “inactive”; for `COc1cc(C=CC(=O)N2CCC(CN3CCC(c4c[nH]c5ccccc45)CC3)CC2)ccc1O`, “inactive”; for `COC(=O)c1ccc(CC(C)NCC(O)c2cccc(C(F)(F)F)c2)c(Cl)c1` (stereo not given), “inactive”.
For `Cn1cc(CN2CCC(CCOC(c3ccccc3)c3ccccc3)CC2)cn1`, the result was inactive.
To `COc1cc(/C=C/C(=O)NC2CCC(CN3CCC(c4c[nH]c5ccccc45)CC3)CC2)ccc1O` (stereo not given) belongs “inactive”.
